Results taken from PubChem BioAssay (Tox21).
Records with an inconclusive call do not appear. Entries that show only a call come without a potency. Unmarked numbers belong to inactive results. Activity calls are given as the source filed them. The call rests on the fitted dose curve; in most records, active means well fitted curve in the direction sought with a large enough effect in the repeat runs; inconclusive means weak or mixed curves; inactive means no such curve, though single readings can be large; an effect the other way counts as inactive or inconclusive. Where a SMILES comes first, the peptide text is derived from it. [ ]: non-standard residue; d: D form. pGlu = O=C1CC[C@@H](C(=O)O)N1

Assay: A CellTox Green Cytotoxicity Assay to monitor cytotoxicity in HepG2 cells - 16 hour (AID 1224876); further: nearly all actives have a fitted effect of over 45% in size
Conditions: CellTox Green fluorescence; series mostly up to 76.8 µM
Procedure, shortened: (§1)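 Real-time cytotoxicity: fluorescence of a cell-impermeant cyanine dye binding DNA of dead HepG2 cells, measured repeatedly (0–40 h) during compound exposure at 37 C. Cells seeded 600/well with reagent, dosed after 5 h.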

| SMILES | outcome | cytotoxicity increase |
| --- | --- | --- |
| C[N+]1(C)[C@@H]2CC(OC(=O)[C@H](CO)c3ccccc3)C[C@H]1[C@@H]1O[C@@H]12 (some centres undefined) | inactive |  |
| CC[N+](C)(CC)CCOC(=O)C1c2ccccc2Oc2ccccc21 | inactive |  |
| CCC(C)(CN(C)C)OC(=O)c1ccccc1 (centres undefined) | inactive |  |
| CN1CCN(c2cc3c(nn2)Oc2ccccc2N3C)CC1 |  | -0.721% [at 15.8 µM] |
| CCN[C@@H]1C[C@H](N)[C@@H](OC2OC(CN)=CCC2N)[C@H](O)[C@H]1O[C@H]1OC[C@](C)(O)[C@H](NC)[C@H]1O (some centres undefined) |  | -0.147% [at 0.29 µM] |
| C[N+](C)(C)CCCCCCCCCC[N+](C)(C)C | inactive |  |
| Nc1c2c(nc3c1CCC3)CCCC2 | inactive |  |
| CCOCC(C)O (centres undefined) | inactive |  |
| CC[N+](CC)(CC)CCOc1cccc(OCC[N+](CC)(CC)CC)c1OCC[N+](CC)(CC)CC | inactive |  |
| COc1cc(-c2ccc(=O)[nH]n2)ccc1OC(F)F | inactive |  |
| C=CCCC(=O)O | inactive |  |
| CC(C#N)(CCC(=O)O)N=NC(C)(C#N)CCC(=O)O (centres undefined) | inactive |  |
| CN(C)CCCCCCN(C)C | inactive |  |

Assay: qHTS RealTime-Glo MT Cell Viability Assay in HepG2 cells - 32 hour (AID 1224877); further: nearly all actives have a fitted effect of over 55% in size
Conditions: RealTime-Glo luminescence; series mostly up to 76.8 µM
Procedure, shortened: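 HepG2 cells (600/well) were dispensed with RealTime-Glo reagents, incubated 5 h at 37 °C, then treated with compounds in DMSO for up to 40 h. Nonlytic NanoLuc luminescence reflecting viable cells was read at each stated time point.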

| SMILES | Potency | activity change, negative = cytotoxic |
| --- | --- | --- |
| O=S(=O)(O)c1cc(O)c(O)c(S(=O)(=O)O)c1 | inactive |  |
| CCC1C(=O)OCC1Cc1cncn1C (centres undefined) | inactive |  |
| CC1=NN(c2cc(S(=O)(=O)O)ccc2Cl)C(=O)C1N=Nc1ccccc1 (centres undefined) | inactive |  |
| O=S(=O)(O)c1cccc(S(=O)(=O)O)c1 | inactive |  |
| NCCCC(N)(C(=O)O)C(F)F (centres undefined) | inactive |  |
| CCC(C(=O)NC(=O)NC(C)=O)c1ccccc1 (centres undefined) | inactive |  |
| CC1=CC(=O)[C@H]2C[C@@H]1C2(C)C | inactive |  |
| CN(C)C(=O)Oc1cccc([N+](C)(C)C)c1 | inactive |  |
| CC[C@H]1OC(=O)[C@H](C)[C@@H](O[C@H]2C[C@@](C)(OC)[C@@H](O)[C@H](C)O2)[C@H](C)[C@@H](O[C@@H]2O[C@H](C)C[C@H](N(C)C)[C@H]2O)[C@](C)(OC)C[C@@H](C)C(=O)[C@H](C)[C@@H](O)[C@]1(C)O | inactive |  |
| CCCCCCCCCCCCCCC(=O)O | inactive |  |
| CN1CCC(=C2c3ccccc3CCc3cccnc32)CC1 | inactive |  |
| CCOc1ccccc1OCC | inactive |  |
| CCCc1ncc(C[n+]2ccccc2C)c(N)n1 | inactive |  |
| CCOC(=O)c1cnc2c(cnn2CC)c1NN=C(C)C | inactive |  |
| CC(C(=O)O)c1cccc(Oc2ccccc2)c1 (centres undefined) | inactive |  |
| CCNC(=O)[C@@H]1CCCN1C(=O)[C@H](CCCN=C(N)N)NC(=O)[C@H](CC(C)C)NC(=O)CNC(=O)[C@H](Cc1ccc(O)cc1)NC(=O)[C@H](CO)NC(=O)[C@H](Cc1c[nH]c2ccccc12)NC(=O)[C@H](Cc1cnc[nH]1)NC(=O)[C@@H]1CCC(=O)N1 ([pGlu]HWSYGLRP-NHEt) | inactive |  |
| CC[N+](C)(CC)CCOC(=O)C1c2ccccc2Oc2ccccc21 | inactive |  |
| C[C@H]1C[C@H]2[C@@H]3CCC4=CC(=O)C=C[C@]4(C)[C@H]3C(=O)C[C@]2(C)[C@@]1(O)C(=O)CO | inactive |  |
| CCC(C)(CN(C)C)OC(=O)c1ccccc1 (centres undefined) | inactive |  |
| CN1CCN(c2cc3c(nn2)Oc2ccccc2N3C)CC1 |  | 3.07% [at 15.8 µM] |
| OCCCCCO | inactive |  |
| CCN[C@@H]1C[C@H](N)[C@@H](OC2OC(CN)=CCC2N)[C@H](O)[C@H]1O[C@H]1OC[C@](C)(O)[C@H](NC)[C@H]1O (some centres undefined) |  | 1.75% [at 0.29 µM] |
| C[N+](C)(C)CCCCCCCCCC[N+](C)(C)C | inactive |  |
| CCOCC(C)O (centres undefined) | inactive |  |
| CCCCN1C=CN(C)C1 |  | -0.21% [at 15.8 µM] |
| C=CCCC(=O)O | inactive |  |
| CC(C#N)(CCC(=O)O)N=NC(C)(C#N)CCC(=O)O (centres undefined) | inactive |  |
| CN(C)CCCCCCN(C)C | inactive |  |

Assay: A CellTox Green Cytotoxicity Assay to monitor cytotoxicity in HepG2 cells - 24 hour (AID 1224878); further: nearly all actives have a fitted effect of over 45% in size
Conditions: CellTox Green fluorescence; series mostly up to 76.8 µM
Procedure, shortened: as §1

| SMILES | outcome | cytotoxicity |
| --- | --- | --- |
| O=S(=O)(O)c1cc(O)c(O)c(S(=O)(=O)O)c1 | inactive |  |
| CCC1C(=O)OCC1Cc1cncn1C (centres undefined) | inactive |  |
| C[C@H]1[C@H](NC(=O)/C(=N/OC(C)(C)C(=O)O)c2csc(N)n2)C(=O)N1S(=O)(=O)O (stereo in doubt) | inactive |  |
| Nc1ccn([C@@H]2O[C@H](CO)[C@@H](O)C2O)c(=O)n1 (some centres undefined) | inactive |  |
| CC1=NN(c2cc(S(=O)(=O)O)ccc2Cl)C(=O)C1N=Nc1ccccc1 (centres undefined) | inactive |  |
| O=S(=O)(O)c1cccc(S(=O)(=O)O)c1 | inactive |  |
| CCN[C@H]1C[C@H](C)S(=O)(=O)c2sc(S(N)(=O)=O)cc21 | inactive |  |
| NCCCC(N)(C(=O)O)C(F)F (centres undefined) | inactive |  |
| CCC(C(=O)NC(=O)NC(C)=O)c1ccccc1 (centres undefined) | inactive |  |
| CC(C)NNC(=O)c1ccncc1 | inactive |  |
| NCCCC[C@H](N[C@@H](CCc1ccccc1)C(=O)O)C(=O)N1CCC[C@H]1C(=O)O | inactive |  |
| CC1=CC(=O)[C@H]2C[C@@H]1C2(C)C | inactive |  |
| CN(C)C(=O)Oc1cccc([N+](C)(C)C)c1 | inactive |  |
| CC[C@H]1OC(=O)[C@H](C)[C@@H](O[C@H]2C[C@@](C)(OC)[C@@H](O)[C@H](C)O2)[C@H](C)[C@@H](O[C@@H]2O[C@H](C)C[C@H](N(C)C)[C@H]2O)[C@](C)(OC)C[C@@H](C)C(=O)[C@H](C)[C@@H](O)[C@]1(C)O | inactive |  |
| COC(=O)C1=C(C)NC(C)=C(C(=O)OC(C)C)C1c1cccc2nonc12 (centres undefined) | inactive |  |
| CCCCCCCCCCCCCCC(=O)O | inactive |  |
| CN1CCC(=C2c3ccccc3CCc3cccnc32)CC1 | inactive |  |
| CCOc1ccccc1OCC | inactive |  |
| CCCc1ncc(C[n+]2ccccc2C)c(N)n1 | inactive |  |

| SMILES | outcome | cytotoxicity |
| --- | --- | --- |
| CCOC(=O)c1cnc2c(cnn2CC)c1NN=C(C)C | inactive |  |
| CC(C(=O)O)c1cccc(Oc2ccccc2)c1 (centres undefined) | inactive |  |
| CCNC(=O)[C@@H]1CCCN1C(=O)[C@H](CCCN=C(N)N)NC(=O)[C@H](CC(C)C)NC(=O)CNC(=O)[C@H](Cc1ccc(O)cc1)NC(=O)[C@H](CO)NC(=O)[C@H](Cc1c[nH]c2ccccc12)NC(=O)[C@H](Cc1cnc[nH]1)NC(=O)[C@@H]1CCC(=O)N1 ([pGlu]HWSYGLRP-NHEt) | inactive |  |
| C[N+]1(C)[C@@H]2CC(OC(=O)[C@H](CO)c3ccccc3)C[C@H]1[C@@H]1O[C@@H]12 (some centres undefined) | inactive |  |
| CC[N+](C)(CC)CCOC(=O)C1c2ccccc2Oc2ccccc21 | inactive |  |
| C[C@H]1C[C@H]2[C@@H]3CCC4=CC(=O)C=C[C@]4(C)[C@H]3C(=O)C[C@]2(C)[C@@]1(O)C(=O)CO | inactive |  |
| CCC(C)(CN(C)C)OC(=O)c1ccccc1 (centres undefined) | inactive |  |
| CN1CCN(c2cc3c(nn2)Oc2ccccc2N3C)CC1 |  | -2.46% [at 15.8 µM] |
| OCCCCCO | inactive |  |
| CCN[C@@H]1C[C@H](N)[C@@H](OC2OC(CN)=CCC2N)[C@H](O)[C@H]1O[C@H]1OC[C@](C)(O)[C@H](NC)[C@H]1O (some centres undefined) |  | -2.12% [at 0.29 µM] |
| C[N+](C)(C)CCCCCCCCCC[N+](C)(C)C | inactive |  |
| Nc1c2c(nc3c1CCC3)CCCC2 | inactive |  |
| CCOCC(C)O (centres undefined) | inactive |  |
| CC[N+](CC)(CC)CCOc1cccc(OCC[N+](CC)(CC)CC)c1OCC[N+](CC)(CC)CC | inactive |  |
| CCCCN1C=CN(C)C1 |  | -16.6% [at 15.8 µM] |
| COc1cc(-c2ccc(=O)[nH]n2)ccc1OC(F)F | inactive |  |
| C=CCCC(=O)O | inactive |  |
| CC(C#N)(CCC(=O)O)N=NC(C)(C#N)CCC(=O)O (centres undefined) | inactive |  |
| CN(C)CCCCCCN(C)C | inactive |  |
